# High-throughput results deposited in PubChem BioAssay by National Center for Advancing Translational Sciences (NCATS).
# MARV entry inh – inhibitors of Marburg virus binding or cell entry; Marburg virus pseudotyped entry inhibition, cell reporter; Potency, µM (titrated, usually from 37.8 µM), for inactives: top-dose activity change, negative = inhibition, usual class: inhibitors; 1.8% of 300,000 active; AID 540276; calls by dose curve; tested in HEK293 cells; also: potency is read from the fitted curve at half-maximal effect; % is scaled to controls: 0 for no effect and ±100 for the full control effect
# HCV inh – HCV inhibition; Potency, µM (series often up to 41.8 µM), inactives show top-dose activity change, negative = inhibition, actives largely listed as inhibitors; Huh7.5.1 HCVcc-Cre infection, luciferase reporter, 44 h; 3.4% of 340,000 active; AID 651820; active = well fitted inhibition curve with a large enough effect; inconclusive = small, poorly fitted or top-dose-only effect, or another doubt; inactive = no such curve, though single readings can be large or run the other way; also: potency is read from the fitted curve at half-maximal effect; % is scaled to controls: 0 for no effect and ±100 for the full control effect
#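 Cells (1,000/well) were plated 4 h before compound, then infected with HCVcc-Cre virus (~0.5 moi). After 44 h further culture, infection was read as luciferase luminescence following a 15 min substrate incubation at room temperature.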
# FMDV inh – antivirals against foot and mouth disease virus. FMDV antiviral cell-based qHTS. Potency, µM (series often up to 57.9 µM), for the others: at the highest dose activity change, negative = inhibition, hits mostly inhibitors. 1.2% of 410,000 active. AID 1159524; calls by dose curve; tested in HEK293T cells; also: read-out not given here; potency is read from the fitted curve at half-maximal effect; % is scaled to controls: 0 for no effect and ±100 for the full control effect; nearly all actives have a fitted effect of over 45% in size
# SARS PLP yeast – inhibitors of SARS-CoV papain-like protease in yeast; S. cerevisiae expressing SARS-CoV PLpro, growth rescue; Potency, µM (top dose mostly 32.9 µM), inactives show at the highest dose activity, positive = growth rescue, most hits filed as activators; 0.19% of 330,000 active; AID 485353; calls by dose curve; also: potency is read from the fitted curve at half-maximal effect; 0% is about no effect; nearly all actives have a fitted effect of over 55% in size
# HCMV inh – inhibitors of human cytomegalovirus; HFF cells, HCMV-luciferase reporter, 72 h; hits give low values; activity change, negative = inhibition, % at 57.5 µM; 4.5% of 410,000 active; AID 1259415; in the data active = activity change below about -60%; inconclusive = no clear call, values can overlap the other calls; inactive = above about -39%; also: % is scaled to controls: 0 for no effect and ±100 for the full control effect
#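 Screen run at 2 compound doses on HFFs infected with reporter HCMV, MOI 1 PFU/cell. Luciferase activity from cell lysates at 72 h post infection gave inhibition relative to buffer-only and Salinomycin wells.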
# Lassa entry inh – blocks Lassa virus binding to or entry into cells; Potency, µM (titrated, usually from 37.9 µM), for the others: at the top dose activity change, negative = inhibition, usual class: inhibitors; Lassa virus pseudotype entry inhibition, cell reporter; 1.2% of 300,000 active; AID 540256; calls by dose curve; tested in HEK293 cells; also: potency is read from the fitted curve at half-maximal effect; % is scaled to controls: 0 for no effect and ±100 for the full control effect; nearly all actives have a fitted effect of over 50% in size
# * = called active by the depositor; u = inconclusive; x = no result given; [ ] = another dose, or the depositor's remark. A selection: hits, their analogues and other compounds. The true share with any hit is near 8%.
SMILES,MARV entry inh,HCV inh,FMDV inh,SARS PLP yeast,HCMV inh,Lassa entry inh
Cc1nc(-c2ccc(F)cc2)sc1CCNC(=O)c1ccccc1C(F)(F)F,x,x,7%,x,9,4%[46.1 µM]
COc1ccc(N2CCN(C(=O)c3nc(-c4ccc(Cl)cc4)n4c3CCCCC4)CC2)cc1,x,x,-20%,x,22,-13%[46.1 µM]
Cn1c(=N)n(CC(=O)c2ccc(F)cc2)c2ccccc21,u,u,-24%,0%,u,u
O=C(c1cc(COc2ccc(F)cc2Cl)on1)N(Cc1ccncc1)CC1CCCO1 (stereo not drawn),-15%[46.1 µM],u,-15%,0%,-61*,u
Cc1ccc(CS(=O)Cc2ccc(C(=O)NCc3cccs3)o2)cc1 (stereo not drawn),x,-9%,18%,2%,10,x
CC(C)CNc1cc(N2CCCC2)ccc1[N+](=O)[O-],-23%,4µM*,x,0%,-38,-3%
Cn1c(N2CCOCC2)c(/C=N/OC(=O)c2ccc(F)cc2)c2ccccc21,u,3.5µM*,-10%,1%,-95*,u
CC(=O)c1ccccc1-c1ccc2c(c1)CC(CNC(=O)Cc1c[nH]c3ccccc13)O2 (stereo not drawn),x,x,0%,x,x,x
Cc1csc(SCC(=O)N2CCCC2)n1,13%[46.1 µM],-5%,-5%,2%,-71*,13%
Cc1cc(/C=C(\C#N)c2nc3ccccc3[nH]2)c(C)n1C,u,u,2%,-12%,74,10µM*
Cn1nc(-c2ccccc2F)c2cc(C(=O)NCc3ccc(Cl)cc3)sc21,-28%[46.1 µM],x,u,x,-71*,0%[46.1 µM]
CC(=O)/C(C#N)=C1\NC(=O)C(Cc2ccccc2Cl)S1 (stereo not drawn),u,0%,51%,0%,-95*,2.3µM*
COc1ccc(S[C@]2(C(=O)N(C)C)CC(=O)N(c3ccc4ccccc4c3)[C@@H]2c2ccc(OC)cc2)cc1,x,x,x,x,19,x
COc1ccc(N2C(=O)CC(NNc3nc4ccccc4s3)C2=O)cc1 (stereo not drawn),23%[46.1 µM],16%,-7%,-3%,29,-9%[46.1 µM]
CCN(c1ccccc1)S(=O)(=O)c1ccc(C(=O)NC2CCN(Cc3ccccc3)CC2)cc1,0.71µM*,u,u,-15%,x,u
CCOC(=O)N1CCc2c(sc(NC(C)=O)c2C(N)=O)C1,x,0%,-20%,x,-22,x
COc1ccc(-n2nc(C(=O)NCC(=O)Nc3ccccn3)c3ccccc3c2=O)cc1Cl,4.1µM*,u,-3%,-7%,-24,-26%
O=C(Nc1ccccn1)c1ccc(Br)c(S(=O)(=O)N2CCCCC2)c1,8%,19%,u,9%,3,4%
CCc1ccccc1Nc1nc2ccccc2n2cnnc12,13%[46.1 µM],x,-24%,x,-20,7%[46.1 µM]
O=C(/C=C/c1cccc(C(F)(F)F)c1)NNC(=O)c1ccncc1,-2%[46.1 µM],u,-18%,-2%,-76*,6%
COc1ccc(CCNC(=O)CCc2c(C)nc3cc(-c4ccccc4OC)nn3c2C)c(OC)c1,-10%[46.1 µM],x,-11%,x,-14,-23%[46.1 µM]
CC(=O)Nc1cc2ccccc2oc1=O,1%[46.1 µM],11%,19%,-4%,-26,0%
O=C(C1CC1)N1CCN(c2nc3ccc(F)cc3s2)CC1,x,x,19%,x,25,10%[46.1 µM]
CCOC(=O)c1c(NC(=O)CSc2nc3ccccc3c(=O)n2-c2ccc(F)cc2)sc(C(C)=O)c1C,-8%,3%,0%,u,53,1%
CC(=O)c1ccc(NC(=O)Nc2ncn(Cc3cccc(C)c3)n2)cc1,8%,-7%,-7%,21%,37,0.65µM*
SMILES,MARV entry inh,HCV inh,FMDV inh,SARS PLP yeast,HCMV inh,Lassa entry inh
Cc1ccccc1OCC(=O)Nc1cccc(S(=O)(=O)NC2=NCCC2)c1,x,u,51%,4%,-2,x
CC(=O)Nc1ccc2nc(SCCOc3ccccc3)sc2c1,-20%[46.1 µM],x,10%,x,-78*,-10%[46.1 µM]
COc1cc(NS(=O)(=O)c2ccc(C)c(C)c2)c(OC)cc1Cl,u,-9%,-2%,-24%,-69*,-26%
N#CC(=C(/N)Sc1ccccc1N)/C(C#N)=C(\N)Sc1ccccc1N,u,x,-1%,x,x,x
COc1ccc2c3c([nH]c2c1)[C@H](CO)N(C(=O)C1CCCC1)CC31CCN(C(=O)c2ccncc2)CC1,x,x,x,x,-18,x
CCOC(=O)c1ccc(NC(=O)c2nc(SC(C)C)ncc2Cl)cc1,16%[46.1 µM],x,2%,x,-11,u
Cc1cc(-c2csc(N)n2)c(C)n1Cc1ccco1,u,u,19%,-4%,-30,3%
CN1CCN(c2ccc(-c3nc(-c4ccccc4)no3)cc2[N+](=O)[O-])CC1,-3%[46.1 µM],x,0%,x,-99*,u
Cc1ccc([C@H]2/C(=C(\O)c3ccc(OC(C)C)cc3)C(=O)C(=O)N2CCN2CCOCC2)cc1,0%,x,x,x,x,x
COc1cc(OC)cc(-c2cc3c(Nc4cccc(S(C)(=O)=O)c4)nccc3n2C)c1,x,x,x,x,-14,x
COc1ccc(C(=O)NC(=S)NNC(=O)c2ccc3ccccc3n2)cc1,u,11µM*,-29%,0%,-97*,u
Cc1cc(C)c(NC(=S)NC(=O)c2ccc(-c3ccccc3)cc2)c(C)c1,u,3%,u,-3%,-84*,8.9µM*
COc1ccc2c(c1OC)C(=O)OC2C/C(=N\NC(N)=O)c1ccccc1 (stereo not drawn),5%[46.1 µM],16%,44%,-5%,-70*,15%[46.1 µM]
O=C(CN1CCOCC1)Nc1ccc(S(=O)(=O)N2CCCCCC2)cc1,10%,8%,7%,-1%,-82*,-2%
O=C(NCc1cccc(Cl)c1)C1CCCN(c2ncnc3onc(-c4ccc(F)cc4)c23)C1 (stereo not drawn),x,x,0%,x,9,-19%[46.1 µM]
Nc1ncnc2c1ncn2C1OC(CO)C2OC21 (stereo not drawn),x,x,1%,x,-12,x
CC(C)(C)CC(=O)NCC(c1ccc2c(c1)OCO2)N1CCN(c2ccccc2)CC1 (stereo not drawn),x,x,-12%,x,-2,-25%[46.1 µM]
O=C(CSCC(=O)N1CCOCC1)Nc1nc(-c2ccc3c(c2)OCO3)cs1,x,-22%,16%,0%,95,x
COc1ccc(N/N=C(/C(N)=O)C2=NC(C)(C)Cc3ccccc32)cc1,u,u,-19%,-53%,-92*,u
Cc1ccc(/C=C/c2nc3ccccc3n2S(=O)(=O)c2cccc(Cl)c2)cc1,x,x,-96%,x,-82*,u
COc1ccc(CC(=O)NCc2ccc3c(c2)CCN3C(=O)c2ccc(Cl)cc2)cc1OC,x,x,u,x,-67*,11µM*
O=c1[nH]c(-c2ccccn2)nc2sc(-c3ccccc3)cc12,u,1.6µM*,-67%,-1%,-112*,2.2µM*
CCCN(CCC)CCCNC(=O)c1sc2nc3n(c(=O)c2c1C)CCC3,x,x,-16%,x,-4,7%[46.1 µM]
Cc1cccc(NC(=O)c2oc3ccccc3c2NC(=O)c2cc(=O)c3cc(Cl)ccc3o2)c1,u,x,-7%,x,11,30%[46.1 µM]
